# Reference: PubChem BioAssay (Tox21)
# Where “and” joins values, the source holds several entries; their conditions need not be identical. Equal values may be shown once. A number with no mark means an inactive call. Inconclusive results are not listed. Entries that show only a call come without a potency. Calls of active or inactive are those of the source. Unless noted, calls come from the whole dose curve; as a rule, active = well fitted curve in the direction sought with a large enough effect in the repeat runs; inconclusive = weak or mixed curves; inactive = no such curve, though single readings can be large; an effect the other way counts as inactive or inconclusive.
# What was measured:
# [1] = qHTS assay for small molecule agonists of the p53 signaling pathway (AID 651631; calls by dose curve; note: nearly all actives have a fitted effect of over 15% in size; note: potency is the fitted concentration of half-maximal effect)
# Procedure, shortened: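 Quantitative high-throughput format: 4,000 p53RE-bla HCT-116 cells/well, 5 h pre-incubation, 16 h compound exposure at 37 °C, 2 h room-temperature substrate step, fluorescence intensity measured.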
# [2] = qHTS assay for small molecules that induce genotoxicity in human embryonic kidney cells expressing luciferase-tagged ATAD5 (AID 651632); note: nearly all actives have a fitted effect of over 15% in size; note: potency is the fitted concentration of half-maximal effect
# Procedure, shortened: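 Concentration-response screen for ATAD5 upregulation in HEK293T luciferase reporter cells; 16 hr treatment at 37C, then luminescence after 30 min with Amplite at room temperature.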
# [3] = qHTS assay for small molecule agonists of the p53 signaling pathway - cell viability (AID 651633; calls by dose curve;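 note: p53RE-bla HCT reporter cells with a stable beta-lactamase p53 reporter; series mostly up to about 83 µM; nearly all actives have a fitted effect of over 30% in size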)
# Procedure, shortened: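 Viability counter-read: CellTiter-Glo luminescence (30 min, room temperature) in the same p53RE-bla plates. These plates had been exposed to compounds for 16 h at 37 C.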
# [4] = qHTS assay for small molecules that induce genotoxicity in human embryonic kidney cells expressing luciferase-tagged ATAD5 - cell viability (AID 651634; calls by dose curve; note: nearly all actives have a fitted effect of over 25% in size)
# Procedure, shortened: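 15.5 hr compound or vehicle exposure of HEK293T cells expressing luciferase-tagged ATAD5 at 37C; live-cell protease activity is read by fluorescence after 30 min of CellTiter-Fluor.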
# [5] = qHTS assay for small molecule disruptors of the mitochondrial membrane potential - cell viability (AID 720634; calls by dose curve;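 note: human HepG2 liver cancer cells; series mostly up to about 83 µM; nearly all actives have a fitted effect of over 20% in size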)
# Procedure, shortened: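 In this qHTS format, HepG2 cells plated overnight were pinned with compound, incubated 1 hr, and assayed for ATP luminescence with CellTiter-Glo after m-MPI dye addition.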
# [6] = qHTS assay for small molecule disruptors of the mitochondrial membrane potential (AID 720635)
# Procedure, shortened: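 Mitochondrial membrane potential tracked with Mito-MPS dye, red aggregates (ex 540/em 590 nm) against green monomers (ex 490/em 535 nm). Compound treatment 1 hr at 37C, dye 30 min in HepG2.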
# [7] = qHTS assay to test for compound auto fluorescence at 590 nm (red) in HepG2 cells (AID 720674)
# Procedure, shortened: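 We screened compounds on adherent HepG2 cells, incubating them for an hour at 37 C in 5% CO2 before reading emission at 590 nm under 540 nm excitation; values reflect equivalence to Rose Bengal sodium fluorescence.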
# [8] = qHTS assay to test for compound auto fluorescence at 535 nm (green) in HepG2 cells (AID 720675)
# [9] = qHTS assay to test for compound auto fluorescence at 460 nm (blue) in HEK293 cells (AID 720678); note: potency is the fitted concentration of half-maximal effect
# Procedure, shortened: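 Blue read-out at excitation 405 nm and emission 460 nm follows overnight compound exposure of HEK293 cells at 37C in 5% CO2. Activity is given as auto fluorescence equivalency to triamterene.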
# [10] = qHTS assay to test for compound auto fluorescence at 590 nm (red) in HEK293 cells (AID 720679)
# Procedure, shortened: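 Red channel, Ex/Em 540/590nm; signal expressed as equivalency to Rose Bengal sodium. HEK293, 2,000 cells/well, 10% dialyzed FBS; 23 nL compound pinned after 4-5 hr attachment; overnight 37C/5% CO2 before reading.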
# [11] = qHTS assay to test for compound auto fluorescence at 535 nm (green) in HEK293 cells (AID 720680)
# [12] = qHTS assay to test for compound auto fluorescence at 460 nm (blue) in HEK293 cell free culture (AID 720681); note: potency is the fitted concentration of half-maximal effect
# Procedure, shortened: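 Blue fluorescence (Ex 405/Em 460 nm, triamterene-equivalent) was read immediately after pin transfer of compound or DMSO into medium (DMEM, 10% FBS) without cells.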
# [13] = qHTS assay to test for compound auto fluorescence at 535 nm (green) in HEK293 cell free culture (AID 720682)
# Procedure, shortened: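 Measurement is a direct plate read of green fluorescence (485 nm in, 535 nm out) after compound addition to serum-supplemented DMEM lacking cells, with fluorescein used to express intensities.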
# [14] = qHTS assay to test for compound auto fluorescence at 590 nm (red) in HEK293 cell free culture (AID 720683)
# Procedure, shortened: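 Red-channel autofluorescence of compounds in culture medium (DMEM, 10% FBS), no cells, measured at 540/590 nm. Rose Bengal sodium is the reference fluorophore for equivalence.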
# [15] = qHTS assay to test for compound auto fluorescence at 590 nm (red) in HepG2 cell free culture (AID 720684)
# Procedure, shortened: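 No cells present: MEM + 10% FBS only. Compound pinned in, red label read (540/590 nm). Activity = fluorescence equivalent to Rose Bengal sodium.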
# [16] = qHTS assay to test for compound auto fluorescence at 460 nm (blue) in HepG2 cell free culture (AID 720685); note: potency is the fitted concentration of half-maximal effect
# Procedure, shortened: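 Cell-free plates of MEM plus 10% FBS received 23 nL compound or DMSO vehicle; blue-channel (405/460 nm) intensity scored against triamterene as reference fluorophore.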
# [17] = qHTS assay to test for compound auto fluorescence at 535 nm (green) in HepG2 cell free culture (AID 720686)
# [18] = qHTS assay to test for compound auto fluorescence at 460 nm (blue) in HepG2 cells (AID 720687); note: potency is the fitted concentration of half-maximal effect
# Procedure, shortened: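 Blue-channel autofluorescence (Ex/Em 405/460 nm, triamterene-equivalent) was measured after 1 hr compound exposure at 37 C, 5% CO2. Cells were HepG2, plated overnight at 37 C in MEM plus 10% FBS.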
# [19] = molecular target: Glucocorticoid receptor (Homo sapiens) (UniProt P04150); assay: qHTS assay to identify small molecule agonists of the glucocorticoid receptor (GR) signaling pathway (AID 720691; active = well fitted activation curve with a large enough effect in the signal ratio in the repeat runs, not every such curve was filed as active; the % refers to the signal ratio)
# Procedure, shortened: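 Measures GR pathway activation through a GRE-beta-lactamase reporter stably integrated in HeLa cells, with 18 h compound treatment at 37 C and fluorescence detection using a FRET substrate.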
# [20] = molecular target: Glucocorticoid receptor (Homo sapiens) (UniProt P04150); assay: qHTS assay to identify small molecule antagonists of the glucocorticoid receptor (GR) signaling pathway (AID 720692; active = well fitted inhibition curve with a large enough effect in the signal ratio in the repeat runs, not every such curve was filed as active; the % refers to the signal ratio)
# Procedure, shortened: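 Tox21 10K library screened in concentration-response for blockade of dexamethasone (5 nM final)-induced GRE-bla reporter activity in HeLa cells; 18 h treatment, fluorescence read.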
# Tags give direction and shape of the fitted curve or compound fluorescence and quenching.
# Sequence of Glucocorticoid receptor (Homo sapiens) (P04150 whole entry, looked up): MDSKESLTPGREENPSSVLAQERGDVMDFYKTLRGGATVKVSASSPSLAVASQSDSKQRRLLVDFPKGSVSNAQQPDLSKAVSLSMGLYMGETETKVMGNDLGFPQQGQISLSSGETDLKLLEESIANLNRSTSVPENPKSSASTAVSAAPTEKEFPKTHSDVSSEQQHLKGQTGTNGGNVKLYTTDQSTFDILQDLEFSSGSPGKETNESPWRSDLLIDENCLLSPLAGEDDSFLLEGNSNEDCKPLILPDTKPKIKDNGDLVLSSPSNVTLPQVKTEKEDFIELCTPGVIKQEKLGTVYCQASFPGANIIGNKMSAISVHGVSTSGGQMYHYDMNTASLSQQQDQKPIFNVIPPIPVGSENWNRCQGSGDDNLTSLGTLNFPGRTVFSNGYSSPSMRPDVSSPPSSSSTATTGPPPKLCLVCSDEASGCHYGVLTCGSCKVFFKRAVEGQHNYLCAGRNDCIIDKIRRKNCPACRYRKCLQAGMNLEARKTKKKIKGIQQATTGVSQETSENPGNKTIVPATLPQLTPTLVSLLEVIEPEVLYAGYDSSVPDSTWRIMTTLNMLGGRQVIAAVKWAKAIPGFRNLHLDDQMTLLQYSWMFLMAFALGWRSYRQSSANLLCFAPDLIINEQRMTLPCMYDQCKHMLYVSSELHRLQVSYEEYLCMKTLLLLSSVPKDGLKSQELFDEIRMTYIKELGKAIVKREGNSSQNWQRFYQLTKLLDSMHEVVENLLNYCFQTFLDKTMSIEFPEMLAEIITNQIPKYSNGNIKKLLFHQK
SMILES,Potency [1],Potency [2],Potency [3],Potency [4],Potency [5],Potency [6],outcome [7],outcome [8],Potency [9],outcome [10],outcome [11],Potency [12],outcome [13],outcome [14],outcome [15],Potency [16],outcome [17],Potency [18],Potency [19],Potency [20]
Nc1ccc2cc(S(=O)(=O)O)ccc2c1,inactive,inactive,inactive,inactive,inactive,inactive,inactive,inactive,31.6 µM [fluorescent] (active),inactive,inactive,31.6 µM (active),inactive,inactive,inactive,31.6 µM [fluorescent] (active),inactive,31.6 µM [fluorescent] (active),inactive,inactive
C=CC(=O)OCCCCCC,inactive,inactive,inactive,inactive,inactive,,inactive,inactive,inactive,inactive,inactive,inactive,inactive,inactive,inactive,inactive,inactive,inactive,,
C=CCSCC1Nc2cc(Cl)c(S(N)(=O)=O)cc2S(=O)(=O)N1 (stereo not drawn),inactive,inactive,inactive,inactive,inactive,inactive,inactive,inactive,inactive,inactive,inactive,inactive,inactive,inactive,inactive,inactive,inactive,inactive,inactive,inactive
O=S(=O)(O)c1ccccc1O,inactive,inactive,inactive,inactive,inactive,inactive,inactive,,inactive,inactive,inactive,inactive,inactive,inactive,inactive,inactive,inactive,inactive,inactive,inactive
COc1cccc(Br)c1,inactive,inactive,inactive,inactive,inactive,inactive,inactive,,inactive,inactive,inactive,inactive,inactive,inactive,inactive,inactive,inactive,inactive,,
Nc1nc(F)nc2c1ncn2[C@@H]1O[C@H](CO)[C@@H](O)[C@@H]1O,13.3 µM (active) and 8.41 µM (active),inactive,inactive,inactive,inactive,inactive,inactive,inactive,inactive,inactive,inactive,inactive,inactive,inactive,inactive,inactive,inactive,inactive,inactive,inactive
CC/C=C\CCCCO,inactive,inactive,inactive,inactive,inactive,,inactive,inactive,inactive,inactive,inactive,inactive,inactive,inactive,inactive,inactive,inactive,inactive,,
C[N+](C)(C)CC[N+]1(C)Cc2c(Cl)c(Cl)c(Cl)c(Cl)c2C1,inactive,inactive,inactive,inactive,inactive,inactive,inactive,,inactive,inactive,inactive,inactive,inactive,inactive,inactive,inactive,inactive,inactive,inactive,inactive
C=CCOc1nc(OCC=C)nc(OCC=C)n1,inactive,inactive,inactive,inactive,inactive,inactive,inactive,inactive,inactive,inactive,inactive,inactive,inactive,,inactive,inactive,inactive,inactive,inactive,inactive
Cn1ccc2cc3c(cc21)CCN3C(=O)Nc1cccnc1,inactive,11.9 µM (active),inactive,inactive,inactive,,inactive,inactive,inactive,inactive,inactive,inactive,inactive,inactive,inactive,inactive,inactive,inactive,inactive,
CC1=CC(C)C(C=O)C(C)C1 (stereo not drawn),inactive,inactive,inactive,inactive,inactive,inactive,inactive,inactive,inactive,inactive,inactive,inactive,inactive,inactive,inactive,inactive,inactive,inactive,inactive,inactive
O=C1OC(=O)c2cc([N+](=O)[O-])ccc21,inactive,inactive,inactive,inactive,inactive,inactive,inactive,,inactive,inactive,inactive,inactive,inactive,,inactive,inactive,inactive,inactive,inactive,inactive
NC(=O)c1ncn([C@@H]2O[C@H](CO)[C@@H](O)[C@H]2O)c1O,inactive,inactive,inactive,inactive,inactive,inactive,inactive,inactive,inactive,inactive,inactive,inactive,inactive,inactive,inactive,inactive,inactive,inactive,inactive,inactive
CC(C)(O)C(=O)c1ccc(OCCO)cc1,inactive,inactive,inactive,inactive,inactive,inactive,inactive,inactive,inactive,inactive,inactive,inactive,inactive,,inactive,inactive,inactive,inactive,inactive,inactive
